# From PMC5540273 (PLoS ONE, 2017)
# Test system: T1, ERK2
# T1 construct: gene MAPK1
# Conditions: concentration: 1 μM,replicates: in singlicate; n = 1
# 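Further: KINOMEscan kinase panel screen.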
row,Structure (SMILES),%Inh [%]
1,CCN(CC)CCOc1ccc(Nc2ncc3cc(-c4c(Cl)cccc4Cl)c(=O)n(C)c3n2)cc1 [SB-601273],3
2,Cc1cc(C(=O)Nc2ccc(Oc3ccc4nc(NC(=O)C5CC5)cn4n3)cc2)nn1-c1ccccc1,12
3,Cl.Oc1cc(-c2nc(-c3ccccc3)[nH]c2-c2ccncc2)ccc1Cl [SB-386023],25
4,CNC(=O)c1ccccc1Sc1ccc2c(/C=C/c3ccccn3)n[nH]c2c1,0
5,Cc1ccc2c(-c3ccncc3)c(-c3ccc(F)cc3)nn2c1.Cl [GW461484],0
6,CN(C)CC(O)COc1ccc(Nc2nccc(-c3cnn4nc(N5CCOCC5)ccc34)n2)cc1 (stereo not drawn) [GW767488],12
7,Cl.Cl.Nc1nc(-c2ccc3c(N)n[nH]c3c2)cc(N2CCCC(NC(=O)c3ccccc3)C2)n1 (stereo not drawn) [GSK2286775],0
8,CCn1c(-c2nonc2N)nc2c(C#CC(C)(C)O)nc(OCCN)cc21.Cl.Cl [GSK902056],0
9,CC(C)Nc1cc(-c2ccc3c(N)n[nH]c3c2)nc(N)n1 [GSK2221681],0
10,Cl.Cl.NC[C@H](CC1CCCCC1)NC(=O)c1cc(Br)c(-c2ccnc3[nH]ccc23)s1 [GSK1581427],12
11,Cc1ccc(-n2nc(C(C)(C)C)cc2NC(=O)Nc2ccc(OCCN3CCOCC3)c3ccccc23)cc1 [GW839464],0
12,Nc1nc(Nc2ccccc2)cc(-c2ccc3c(N)n[nH]c3c2)n1 [GSK2225749],0
13,C[C@@H]1CCN(C(=O)CC#N)C[C@@H]1N(C)c1ncnc2[nH]ccc12,0
14,C=CC(=O)Nc1cc2c(Nc3ccc(F)c(Cl)c3)ncnc2cc1OCCCN1CCOCC1 [GW781483],0
15,CCN(CC)CCCCNc1ncc2cc(-c3c(Cl)cccc3Cl)c(NC(=O)NC(C)(C)C)nc2n1,23
16,CC(C)N1C(=O)Cc2cc(Nc3ncc(C(F)(F)F)c(NCc4cccc(S(C)(=O)=O)c4)n3)ccc21,23
17,Cl.Cl.NC[C@H](Cc1ccc(C(F)(F)F)cc1)NC(=O)c1cc(Br)c(-c2ccnc3[nH]ccc23)s1 [GSK1487252],20
18,Cc1n[nH]c2ccc(-c3cc(OC[C@@H](N)Cc4ccccc4)cnc3-c3ccoc3)cc12.O=C(O)C(F)(F)F.O=C(O)C(F)(F)F [GSK507358],70
19,Cc1cc2cn[nH]c2cc1-c1cccc2c(N)c(C(N)=O)nnc12,79
20,COc1ccc(C[C@@H](CN)NC(=O)c2cc(Br)c(-c3ccnc4[nH]ccc34)s2)cc1.Cl.Cl [GSK1389063],19
21,O=C(NCCNc1ccnc(NCc2ccc(F)cc2)n1)c1cc2ccccc2s1 [GSK1379944],0
22,C[C@H]1Oc2cc(cnc2N)-c2c(nn(C)c2C#N)CN(C)C(=O)c2ccc(F)cc21,19
23,O=C(NCCCN1CCOC1=O)c1cnc(NCc2cc(Cl)ccc2Cl)nc1NC1CCCC1,19
24,NC(=O)c1cc(-c2ccccc2)cc2c(C3CCNCC3)c[nH]c12 [GSK301362],9
25,CN(C)CCOc1ccc(-c2cc(-c3c[nH]nc3-c3ccccn3)ccn2)cc1 [GW835314],12
26,C[C@@H](Oc1cc(-c2cnn(C3CCNCC3)c2)cnc1N)c1c(Cl)ccc(F)c1Cl,14
27,Cc1occc1-c1nc(N)c(OC[C@@H](N)Cc2c[nH]c3ccccc23)cc1-c1cc2c(C)n[nH]c2cn1 [GSK1660450],0

# Test system: T2, ERK3
# T2 construct: gene MAPK6
# Conditions: concentration: 1 μM,replicates: in singlicate; n = 1
row,Structure (SMILES),%Inh [%]
1,CCN(CC)CCOc1ccc(Nc2ncc3cc(-c4c(Cl)cccc4Cl)c(=O)n(C)c3n2)cc1 [SB-601273],100
2,Cc1cc(C(=O)Nc2ccc(Oc3ccc4nc(NC(=O)C5CC5)cn4n3)cc2)nn1-c1ccccc1,0
3,Cl.Oc1cc(-c2nc(-c3ccccc3)[nH]c2-c2ccncc2)ccc1Cl [SB-386023],0
4,CNC(=O)c1ccccc1Sc1ccc2c(/C=C/c3ccccn3)n[nH]c2c1,0
5,Cc1ccc2c(-c3ccncc3)c(-c3ccc(F)cc3)nn2c1.Cl [GW461484],0
6,CN(C)CC(O)COc1ccc(Nc2nccc(-c3cnn4nc(N5CCOCC5)ccc34)n2)cc1 (stereo not drawn) [GW767488],32
7,Cl.Cl.Nc1nc(-c2ccc3c(N)n[nH]c3c2)cc(N2CCCC(NC(=O)c3ccccc3)C2)n1 (stereo not drawn) [GSK2286775],0
8,CCn1c(-c2nonc2N)nc2c(C#CC(C)(C)O)nc(OCCN)cc21.Cl.Cl [GSK902056],0
9,CC(C)Nc1cc(-c2ccc3c(N)n[nH]c3c2)nc(N)n1 [GSK2221681],0
10,Cl.Cl.NC[C@H](CC1CCCCC1)NC(=O)c1cc(Br)c(-c2ccnc3[nH]ccc23)s1 [GSK1581427],0
11,Cc1ccc(-n2nc(C(C)(C)C)cc2NC(=O)Nc2ccc(OCCN3CCOCC3)c3ccccc23)cc1 [GW839464],11
12,Nc1nc(Nc2ccccc2)cc(-c2ccc3c(N)n[nH]c3c2)n1 [GSK2225749],0
13,C[C@@H]1CCN(C(=O)CC#N)C[C@@H]1N(C)c1ncnc2[nH]ccc12,0
14,C=CC(=O)Nc1cc2c(Nc3ccc(F)c(Cl)c3)ncnc2cc1OCCCN1CCOCC1 [GW781483],36
15,CCN(CC)CCCCNc1ncc2cc(-c3c(Cl)cccc3Cl)c(NC(=O)NC(C)(C)C)nc2n1,36
16,CC(C)N1C(=O)Cc2cc(Nc3ncc(C(F)(F)F)c(NCc4cccc(S(C)(=O)=O)c4)n3)ccc21,0
17,Cl.Cl.NC[C@H](Cc1ccc(C(F)(F)F)cc1)NC(=O)c1cc(Br)c(-c2ccnc3[nH]ccc23)s1 [GSK1487252],0
18,Cc1n[nH]c2ccc(-c3cc(OC[C@@H](N)Cc4ccccc4)cnc3-c3ccoc3)cc12.O=C(O)C(F)(F)F.O=C(O)C(F)(F)F [GSK507358],7
19,Cc1cc2cn[nH]c2cc1-c1cccc2c(N)c(C(N)=O)nnc12,37
20,COc1ccc(C[C@@H](CN)NC(=O)c2cc(Br)c(-c3ccnc4[nH]ccc34)s2)cc1.Cl.Cl [GSK1389063],0
21,O=C(NCCNc1ccnc(NCc2ccc(F)cc2)n1)c1cc2ccccc2s1 [GSK1379944],3
22,C[C@H]1Oc2cc(cnc2N)-c2c(nn(C)c2C#N)CN(C)C(=O)c2ccc(F)cc21,0
23,O=C(NCCCN1CCOC1=O)c1cnc(NCc2cc(Cl)ccc2Cl)nc1NC1CCCC1,0
24,NC(=O)c1cc(-c2ccccc2)cc2c(C3CCNCC3)c[nH]c12 [GSK301362],11
25,CN(C)CCOc1ccc(-c2cc(-c3c[nH]nc3-c3ccccn3)ccn2)cc1 [GW835314],0
26,C[C@@H](Oc1cc(-c2cnn(C3CCNCC3)c2)cnc1N)c1c(Cl)ccc(F)c1Cl,0
27,Cc1occc1-c1nc(N)c(OC[C@@H](N)Cc2c[nH]c3ccccc23)cc1-c1cc2c(C)n[nH]c2cn1 [GSK1660450],2
